Active and inactive are the calls of the source. Calls follow the shape of the dose curve; as a rule, active = well fitted curve in the direction sought with a large enough effect in the repeat runs; inconclusive = weak or mixed curves; inactive = flat fitted curve, though single readings scatter.
% is scaled to controls: 0 for no effect and ±100 for the full control effect.

A short description of this experiment: qHTS assay to test for compound auto fluorescence at 535 nm (green) in HEK293 cell free culture (AID 720682). To be noted: cell-free medium, green autofluorescence 485/535 nm, active compounds read high; series mostly up to 91.3 µM. The source says:
U.S. Tox21 Program National Center for Advancing Translational Sciences [NCATS] NIH Chemical Genomics Center [NCGC] U.S. Environmental Protection Agency [EPA] National Institutes of Environmental Health Sciences [NIEHS] National Toxicology Program [NTP] U.S. Food and Drug Administration [FDA] Tox21 Assay Overview: Compound auto fluorescence often interferes with screening of the compound library against various biological targets and signaling pathways. Some of these compounds may have fluorophoric properties. Such properties may interfere with the assay outputs resulting in false positives and/or negatives. To decrease such complications and ensure the compound activities are relevant in terms of biological response, the Tox21 10K compound library was screened for auto fluorescence. From the fluorophores used as reporter signals in our screening assays, the auto fluorescence equivalencies of compounds against three fluorophores have been evaluated: Triamterene, Fluorescein and Rose Bengal sodium for blue, green and red fluorescence, respectively. The fluorescence intensities were measured using Excitation/Emission wavelengths at 405/460nm, 485/535nm and 540/590nm for blue, green and red labels, respectively. This assay includes the green fluorescence data.
Tox21 Assay Protocol Summary: 5 uL of culture medium (DMEM containing 10% FBS) per well was dispensed into black wall/clear bottom 1536-well plates using a Multidrop Combi Dispenser (ThermoFisher Scientific, Waltham, MA). After 23 nL compound or DMSO vehicle was transferred into assay plate by a pintool work station (Kalypsys, San Diego, CA), fluorescence intensities in the assay plates were measured by an Envision (PerkinElmer, Shelton, CT) plate reader using three labels for measuring blue, green and red fluorescence at […] 460, 535 and 590nm respectively.
With `COc1c(C)c2c(c(O)c1C/C=C(\C)CCC(=O)O)C(=O)OC2`, the activity change was -0.148% [at 18.6 µM] (inactive).
`Cc1[nH]nc2c1N=C(c1ccccc1Cl)c1cc([N+](=O)[O-])ccc1N2`: the compound was classed as inactive.
Consider `O=C(OCC(COC(=O)c1ccccc1)(COC(=O)c1ccccc1)COC(=O)c1ccccc1)c1ccccc1`, for which the result was inactive.
Take `C1CCCC1`: the result was inactive.
With `CN(C/C=C/C#CC(C)(C)C)Cc1cccc2ccccc12`, the call was inactive.
For the compound `C[C@@H]1C[C@H]2[C@@H]3CCC4=CC(=O)C=C[C@]4(C)[C@@]3(Cl)[C@@H](O)C[C@]2(C)[C@@]1(OC(=O)c1ccco1)C(=O)CCl`, the activity change was -0.0517% [at 18.6 µM] (inactive).
For `CCCCCCCCCCCCCCCCCC[N+](C)(C)Cc1ccccc1`, the compound was called inactive.
Regarding `O=C1C=CC(=O)N1c1ccc(Cc2ccc(N3C(=O)C=CC3=O)cc2)cc1`, the outcome was inactive.
On to `O=[N+]([O-])c1cc(Cl)c(Cl)c(Cl)c1Cl`, for which the result was inactive.
Same read-out and setting: under `Cc1cc(O)c2ccccc2c1O` stands “inactive”; under `CCCCCCCC[P+](CCCCCCCC)(CCCCCCCC)CCCCCCCC`, “inactive”.
In the case of `O=C(NOCC1CC1)c1ccc(F)c(F)c1Nc1ccc(I)cc1Cl`, the call was inactive.
As for `CC[C@H](c1ccc(O)cc1)[C@@H](CC)c1ccc(O)cc1`, the outcome was inactive.
Same read-out and setting: the entry for `Cc1cc(O)c(Cl)c(C)c1Cl` is “inactive”; for `C=C(C)C(=O)OCC(O)COc1ccc(C(C)(C)c2ccc(OCC(O)COC(=O)C(=C)C)cc2)cc1` (stereo not given) it is “inactive”.
In the case of `CC(=O)N1CCN(c2ccc(OC[C@H]3CO[C@](Cn4ccnc4)(c4ccc(Cl)cc4Cl)O3)cc2)CC1`, the outcome was inactive.
On to `CC(C)=CCOc1ccc(/C=C/C(=O)c2ccc(OCC=C(C)C)cc2OCC(=O)O)cc1`, for which the compound was called inactive.
On to `CCCCN(CCCC)c1ccc(C(=O)c2ccccc2C(=O)O)c(O)c1`, for which the outcome was inactive.
For the compound `On1ccccc1=S`, the call was inactive.
For `CCOc1nc2cccc(C(=O)OC(C)OC(=O)OC3CCCCC3)c2n1Cc1ccc(-c2ccccc2-c2nn[nH]n2)cc1` (stereo not given), the outcome was inactive.
Consider `C=CC(=O)OCC(CO)(COC(=O)C=C)COC(=O)C=C`, for which the outcome was inactive.
As to `Oc1ccc(N=Nc2ccccc2)cc1`, the outcome was inactive.
With `C=CC(=O)OCCn1c(=O)n(CCOC(=O)C=C)c(=O)n(CCOC(=O)C=C)c1=O`, the compound was called inactive.
As to `CCCCCCCCCCCCCC[P+](CCCC)(CCCC)CCCC` (tested in a mixture with another compound), the result was inactive.
Same read-out and setting: under `CCCCN1CCCC[C@H]1C(=O)Nc1c(C)cccc1C` stands “inactive”; under `Cc1ccc2oc(CN(Cc3ccccc3)C(=O)Nc3c(F)cc(F)cc3F)c(-c3ccc(Cl)cc3)c2c1`, “inactive”.
Regarding `NNc1nc(-c2ccc([N+](=O)[O-])cc2)cs1`, the call was inactive.
Same read-out and setting: under `N#CSc1ccc(N)c([N+](=O)[O-])c1` stands “inactive”.
Turning to `Cc1cccc(S(=O)(=O)O)c1C`, the compound was called inactive.
In the case of `CSc1ccc(C(=O)c2[nH]c(=O)[nH]c2C)cc1`, the call was inactive.
Still for that read-out and setting: under `CC(=O)OCC(C)OC(C)=O` (stereo not given) stands “inactive”; under `CCCN(CCC)C(=O)C(CCC(=O)OCCCN1CCN(CCOC(=O)Cc2c(C)n(C(=O)c3ccc(Cl)cc3)c3ccc(OC)cc23)CC1)NC(=O)c1ccccc1` (stereo not given), “inactive”.
In the case of `CCCC1O[C@@H]2C[C@H]3[C@@H]4CCC5=CC(=O)C=C[C@]5(C)[C@H]4[C@@H](O)C[C@]3(C)[C@]2(C(=O)CO)O1` (stereo not given in full), the call was inactive.
The same measure, in the same setting: the entry for `[Cl][Bi]([Cl])([c]1ccccc1)([c]1ccccc1)[c]1ccccc1` is “inactive”; for `O=C(N/N=C/c1ccccc1O)c1ccncc1` it is “inactive”; for `CCC(C)Nc1ccc(NC(C)CC)cc1` (stereo not given) it is “inactive”.
As to `NC(=O)N1C(=O)C(C(=O)c2cc(Cl)cs2)c2cc(F)c(Cl)cc21` (stereo not given), the result was inactive.
Turning to `CN(C)c1ccc(C2(c3ccc(N(C)C)cc3)OC(=O)c3cc(N(C)C)ccc32)cc1`, the compound was classed as inactive.
The same measure, in the same setting: under `Cn1cc(C(=O)[C@@H]2CCc3nc[nH]c3C2)c2ccccc21` stands “inactive”.
Turning to `CCOC(=O)O[C@H](C)OC(=O)c1ccc2c(c1)cc(C(=O)NC1CCN(C(C)C)CC1)n2Cc1cc(-c2ccc(Cl)s2)on1`, the outcome was inactive.

Values taken from PubChem BioAssay (Tox21).
